# Experimental data from paper PMC5540273 (PLoS ONE, 2017).
# Where two headings read alike, the source gives them in different places.
# How the values were obtained:
# Conditions in all cases: n = 1
# TNIK = test system: TNIK
# TNK1 = test system: TNK1
# TNK2 = test system: TNK2
# TNNI3K = test system: TNNI3K
# TRKA = test system: T1, TRKA
# T1 construct: gene NTRK1
# TRKB = test system: TRKB
# TRKC = test system: T2, TRKC
# T2 construct: gene NTRK3
# TRPM6 = test system: TRPM6
# TSSK1B = test system: TSSK1B
# TSSK3 = test system: TSSK3
# [1] = concentration: 1 μM, replicates: in singlicate
# 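Note: KINOMEscan kinase panel screen.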
Structure (SMILES),%Inh (TNIK; [1]) [%],%Inh (TNK1; [1]) [%],%Inh (TNK2; [1]) [%],%Inh (TNNI3K; [1]) [%],%Inh (TRKA; [1]) [%],%Inh (TRKB; [1]) [%],%Inh (TRKC; [1]) [%],%Inh (TRPM6; [1]) [%],%Inh (TSSK1B; [1]) [%],%Inh (TSSK3; [1]) [%],%Inh (TNIK; 1 µM) [%],%Inh (TNK1; 1 µM) [%],%Inh (TNK2; 1 µM) [%],%Inh (TNNI3K; 1 µM) [%],%Inh (TRKA; 1 µM) [%],%Inh (TRKB; 1 µM) [%],%Inh (TRKC; 1 µM) [%],%Inh (TRPM6; 1 µM) [%],%Inh (TSSK1B; 1 µM) [%],%Inh (TSSK3; 1 µM) [%]
COC(=O)c1c(-c2ccccc2)c2cc(OC)ccc2c(=O)n1Cc1ccccc1,1,0,0,0,0,0,0,11,10,0,,,,,,,,,,
O=C1NC(=O)C(N2CCc3ccccc32)=C1c1ccccc1Cl [SB-373598],5,3,11,4,22,0,4,11,8,18,,,,,,,,,,
Cc1cccc(-c2nc(-c3ccc(S(C)(=O)=O)cc3)sc2-c2ccnc(NCCc3ccccc3)c2)c1,10,0,0,0,0,0,15,0,0,0,,,,,,,,,,
Cc1ccc(NC(=O)Nc2cccc(Cl)c2)cc1-c1ccc(C(=O)Nc2ccncc2)cc1 [GSK1398468],0,0,12,64,0,0,6,0,0,8,,,,,,,,,,
Cc1cccc(-c2nc(Nc3ccncc3)c3ccccc3n2)n1 [GW855857],29,39,0,20,0,0,0,0,0,0,,,,,,,,,,
Cc1ccc(-c2cc(-c3c[nH]nc3-c3ccccn3)ccn2)cc1 [GW684088],90.2,19,12,0,18,22,40,0,0,10,,,,,,,,,,
COc1ccccc1CNC(=O)c1cc(C(=O)c2ccccc2C)c[nH]1 [GSK364507],0,0,17,0,0,24,2,21,16,6,,,,,,,,,,
O=C(Nc1n[nH]c2nc(-c3nccs3)c(Br)cc12)C1CC1 [SB-742251],0,0,16,4,59,62,66,0,0,15,,,,,,,,,,
COc1ccc(CNC(=O)NC2CCN(c3ccnc(Nc4cc(OC)c(OC)c(OC)c4)n3)C2)cc1 (stereo not drawn) [GSK1379748],0,0,4,10,73,23,40,18,0,10,,,,,,,,,,
Cc1cccc(-c2cc(Nc3ccncc3)c3ccccc3n2)n1 [GSK223675],0,0,0,0,0,0,0,0,0,11,,,,,,,,,,
COc1ccc2nc(-c3cccc(C)n3)nc(Nc3ccncc3)c2c1 [GSK204919],9,0,15,16,0,0,0,0,0,14,,,,,,,,,,
COC(=O)c1c(-c2ccccc2)c2cc(C(=O)O)ccc2c(=O)n1Cc1ccccc1,0,0,0,0,0,0,11,0,0,0,,,,,,,,,,
COc1ccc(Nc2nccc(-c3cccc(NC(=O)c4cc5cc(F)ccc5[nH]4)c3)n2)cc1 [GSK1229782],84,0,16,0,52,36,47,33,22,35,,,,,,,,,,
Cc1ccc(NC(=O)Nc2cccc(C(F)(F)F)c2)cc1 [GSK955403],,,,,,,,,,,3,17,2,0,0,0,0,0,0,8
Cn1ccc2ncnc(Oc3ccc(Nc4nc5ccccc5[nH]4)cc3)c21,0,0,0,0,0,0,0,100,0,0,,,,,,,,,,
